Assay results as given in PubChem BioAssay (EPA / NIEHS).
Where “and” joins values, the source holds several entries; their conditions need not be identical. Equal entries are not always repeated. Some compounds were tested as several samples or in several runs, with calls that do not always agree. Calls of active or inactive are those of the source. The calls were made as follows: active = hit-call score of the fitted dose curve at least 0.9, where 1 is the maximum; inactive = score below 0.9.

read-out: CD69, CD69 (gene 969); experiment: BSK_SAg_CD69: BioMAP Diversity Plus: SAg Assay for CD69 Biomarker Activity (AID 2283089); conditions: primary human HUVEC with PBMC; actives raise or lower the signal
Protocol: BSK_SAg is a cell-based, multiplexed-readout assay that uses umbilical vein endothelium and peripheral blood mononuclear cells, a human vascular primary cell co-culture, with measurements taken at 24 hours after chemical dosing in a 96-well plate.BSK_SAg_CD69 is one of 10 assay component(s) measured or calculated from the BSK_SAg assay. It is designed to make measurements of enzyme-linked immunosorbent assay, a form of binding reporter, as detected with fluorescence intensity signals by Enzyme-linked immunosorbent assay technology.Data from the assay component BSK_SAg_CD69 was analyzed into 1 assay endpoint. This assay endpoint, BSK_SAg_CD69, was analyzed with bidirectional fitting relative to DMSO as the negative control and baseline of activity. Using a type of binding reporter, gain or loss-of-signal activity can be used to understand changes in the signaling as they relate to the gene CD69. Furthermore, this assay endpoint can be referred to as a primary readout, because this assay has produced multiple assay endpoints where this one serves a signaling function. To generalize the intended target to other relatable targets, this assay endpoint is annotated to the cytokine intended target family, where the subfamily is inflammatory factor.
The levels of cell surface (or secreted, indicated by the prefix "s") biomarker endpoints were measured by ELISA. Overt cytotoxicity to cells in confluent adherent cultures (all systems other than the BT system) was assessed by measuring total protein levels using sulforhodamine B (SRB) staining in parallel cultures at the time of biomarker measurements, indicated as SRB endpoints. For proliferation assays for adherent cell types, individual cell types are cultured at sub-confluence and relative cell numbers quantified by SRB staining at time points optimized for each system (48 h: 3C and CASM3C systems; 72 h: BT and HDF3CGF systems; 96 h: SAg system). SRB was performed by staining cells with 0.1% SRB after fixation with 10% TCA and reading wells at 560 nm.Viability and proliferation of PBMC (T cells) was quantified by Alamar Blue reduction for the SAg and BT systems. For PBMC viability (referred to as PBMC Cytotoxicity within the assay endpoint names), cells were plated (75,000/well in a 96-well plate) and then chemical samples added for 1 h before addition of activators, SEB and TSST-1 (20 ng/mL final concentration each). Cells were incubated for 90 h. Then, Alamar Blue (20 uL/well) (Invitrogen, Cat DAL1100) was added for 6 h, and the plates were read with a fluorescence microplate reader at 546/580 nm (excitation/emission). For PBMC proliferation, cells were plated and activated as above but incubated for only 16 h prior to addition of Alamar Blue. Plates were read after 6 h.

SMILES | outcome | AC50
CCOP(=S)(OCC)SCn1nnc2ccccc2c1=O | inactive | –
CCOP(=S)(S)OCC | inactive | –
COC(=O)C(F)(F)C(F)(F)OC(F)(C(F)(F)F)C(F)(F)OC(F)=C(F)F (stereo not given) | inactive | –
CC(C)(C)OOC(C)(C)C | inactive | –
Cc1c([N+](=O)[O-])cc2c(c1[N+](=O)[O-])C(C)(C)CC2(C)C | inactive | –
C=CC(=O)OCC(CC)(COC(=O)C=C)COC(=O)C=C | – | 2.3 µM (active)
CC(O)C(F)(F)C(F)(F)F (stereo not given) | inactive | –
Nc1cc2c3c(c1)C(c1ccccc1)=N[C@@H](NC(=O)c1cccnc1)C(=O)N3CC2 | – | 0.837 µM (active)
c1nc[nH]n1 | inactive | –
Cc1ccc([N+](=O)[O-])cc1C | inactive | –
O=[N+]([O-])c1ccc(Cl)c(Cl)c1 | inactive | –
c1cc2c3c(cccc3c1)CC2 | inactive | –
O=C(O)C1C(C(=O)O)C2(Cl)C(Cl)=C(Cl)C1(Cl)C2(Cl)Cl (stereo not given) | inactive | –
COCCOCCO | inactive | –
O=P(OCC(Br)CBr)(OCC(Br)CBr)OCC(Br)CBr (stereo not given) | inactive | –
ClC1=C(Cl)C2(Cl)C3C(Cl)C(Cl)CC3C1(Cl)C2(Cl)Cl (stereo not given) | – | 27.5 µM (active)
CC(C)(C)c1ccc(O)cc1 | inactive | –
OCC(F)(F)OC(F)(F)C(F)(F)OC(F)(F)C(F)(F)OC(F)(F)F | – | 24.4 µM (active) and 45.7 µM (active)
CC(Cl)(Cl)C(=O)O | inactive | –
c1ccc2c(c1)sc1ccccc12 | inactive | –

SMILES | outcome | AC50
ClC(Cl)=C(c1ccc(Cl)cc1)c1ccccc1Cl | – | 14.6 µM (active)
CCNc1nc(Cl)nc(NC(C)(C)C)n1 | inactive | –
CN(C)C(=O)Cl | inactive | –
CCCCC(CC)COP(=O)(Oc1ccccc1)Oc1ccccc1 (stereo not given) | – | 13.3 µM (active)
CCOC(=O)c1ccccc1C(=O)OCC | inactive | –
CCC(C)(C)c1ccc(O)cc1 | inactive | –
O=c1ssc(Cl)c1Cl | – | 6.02 µM (active)
c1ccc(OP(Oc2ccccc2)Oc2ccccc2)cc1 | inactive | –
CCOP(=S)(Oc1ccc([N+](=O)[O-])cc1)c1ccccc1 (stereo not given) | inactive | –
O=[N+]([O-])c1ccccc1 | inactive | –
N#Cc1cc([N+](=O)[O-])ccc1N | inactive | –
NC(=O)C(F)(F)C(F)(F)F | inactive | –
OCC(F)(F)OC(F)(F)C(F)(F)OC(F)(F)C(F)(F)OC(F)(F)CO | inactive | 12.9 µM (active)
Cc1ccc(O)cc1C | inactive | –
[N-]=[N+]=[N-] | inactive | –
OCC(F)(F)OC(F)(F)C(F)(F)OC(F)(F)CO | inactive | –
N#Cc1c(-c2ccc(Cl)cc2)[nH]c(C(F)(F)F)c1Br | – | 0.472 µM (active)
Cc1cccc(N)c1 | inactive | –
OCC1CO1 (stereo not given) | inactive | –
